Assay results reported in PubChem BioAssay AID651958 (The Scripps Research Institute Molecular Screening Center, 2012).
About 2,000 (0.54%) of roughly 370,000 compounds were called active. This is one part of a sample in which actives are shown more often than they occur. Cut-off read from the data, not from the text of the source: active = inhibition above about 30%; inactive = the rest.

These molecules were tested on Crimean-Congo hemorrhagic fever virus L polyprotein viral ovarian tumor (vOTU) protease domain (assay: CCHFV vOTU protease inhibitors, primary screen, biochemical, Pep-AMC substrate, fluorescence (AID 651958; note: 0% = vehicle wells with enzyme and 100% = no enzyme wells)). Conditions: at 11.5 µM, stronger effect = higher value.
For `CN1[C@H](Cc2ccccc2)COc2cccc(N3CCSCC3)c2S1(=O)=O`, the inhibition was -7.16% (inactive).
In the case of `OCc1nc(CO)n(Cc2ccccc2)n1`, the inhibition was -7.04% (inactive).
In the case of `Cc1ccc(S(=O)(=O)N[C@H](CO)C(C)C)cc1`, the inhibition was 6.27% (inactive).
With `COCCn1nnnc1C(c1cc2ccc(OC)cc2[nH]c1=O)N1CCc2ccccc2C1` (stereo unspecified) the inhibition was 103% (active).
With `CCCn1nc(Oc2nc(NC(C)C)nc(N(C)C)n2)ccc1=O` the inhibition was -1.37% (inactive).
With `O=C(NC1=CC(=O)c2ccccc2C1=O)c1ccccc1` the inhibition was 101% (active).
`Cc1noc(C)c1S(=O)(=O)Nc1ccc(C(=O)O)cc1` was tested, and the inhibition was 7.91% (inactive).
With `CC(Sc1nncn1C)C(=O)Nc1ccccc1-c1ccccc1` (stereo unspecified) the inhibition was 3.71% (inactive).
For `COc1cc(C(=O)OCC(=O)NC23CC4CC(CC(C4)C2)C3)cc(OC)c1OC`, the inhibition was 12.9% (inactive).
In the case of `CN1c2ccc(C=O)c3c(C=O)ccc(c23)N(C)C1(C)C`, the inhibition was 65.2% (active).
For `NC1=CC(=O)C(=O)c2cccnc21`, the inhibition was 104% (active).
`COc1cc(Cl)c(C)cc1NC(=O)[C@@H]1CCCN1C(=O)c1cccs1` was tested, and the inhibition was -1.68% (inactive).
For `COc1ccc(C(=O)OCC(=O)c2ccc(Cl)s2)c(OC)c1OC`, the inhibition was 7.84% (inactive).
In the case of `CN(C)c1ccc(NC(=O)CSc2n[nH]c(-c3ccco3)n2)cc1`, the inhibition was 4.49% (inactive).
For `CC(=O)N=c1ncn(CC(COC(C)=O)OC(C)=O)c2nc[nH]c12` (stereo unspecified), the inhibition was 6.99% (inactive).
With `O=C(NCc1ccc(F)cc1)c1cc(C2CCCCN2C(=O)c2ccccn2)on1` (stereo unspecified) the inhibition was 11.8% (inactive).
In the case of `COCCCNS(=O)(=O)c1cccc(S(=O)(=O)c2cccc(S(=O)(=O)NCCCOC)c2)c1`, the inhibition was -10.2% (inactive).
With `COc1ccc(C(=O)/C=C/c2ccc(-c3ccccc3)cc2)cc1CSCC(=O)O` the inhibition was 29.8% (active).
For `COP(=O)(OC)C(NC(=O)c1ccc(C)cc1)C(Cl)(Cl)Cl` (stereo unspecified), the inhibition was -12.8% (inactive).
With `Oc1c(Cl)cc(Cl)c(Cl)c1Cc1c(O)c(Cl)cc(Cl)c1Cl` the inhibition was 39% (active).
With `CCn1nnnc1SCC(=O)Nc1ccc(N(C)C)cc1` the inhibition was 30.6% (active).
`CC(C)N1CCC(NC(=O)Nc2ccccc2)CC1` was tested, and the inhibition was -6.34% (inactive).
`CC1=C2C(=O)C3C(CC=C4CC(OC5OC(O)C(O)C(O)C5CO)CCC43C)C2CCC12OC1CC(C)CNC1C2C` (stereo unspecified) was tested, and the inhibition was -3.46% (inactive).
`Cc1ccc(O)c(NC(=O)c2cc(-c3ccco3)on2)c1` was tested, and the inhibition was -0.2% (inactive).
For `COc1ccc(C(C)=O)cc1CSc1nc2nc(C)cc(C)n2n1`, the inhibition was -9.62% (inactive).
In the case of `Cc1ccc(NS(=O)(=O)c2ccc3c(c2)n(C)c(=O)c(=O)n3C)c(C)c1`, the inhibition was 9.52% (inactive).
For `O=C(CCl)N(Cc1cccc([N+](=O)[O-])c1)c1cccc(Cl)c1`, the inhibition was 0.95% (inactive).
For `Cc1ccc([C@H]2C[C@H](O)[C@@H](n3cc(COC(=O)c4ccccc4)nn3)CN2C(=O)C2CCCCC2)cc1`, the inhibition was 9.18% (inactive).
`COc1cccc(NC(=O)Nc2nnc(N3CCCCC3C)s2)c1` (stereo unspecified) was tested, and the inhibition was 8.79% (inactive).
For `Cc1cc2nc(SCCN3CCOCC3)[nH]c2cc1C`, the inhibition was 3.87% (inactive).
In the case of `O=C(CNCc1ccco1)Nc1cc(S(=O)(=O)N2CCOCC2)ccc1N1CCCC1`, the inhibition was -3.18% (inactive).
In the case of `N#Cc1c(N)nc2c(c1N)CC(C(F)(F)F)O2` (stereo unspecified), the inhibition was -10.2% (inactive).
In the case of `CCN(N=Nc1nonc1OC)c1nonc1OC`, the inhibition was -2.47% (inactive).
`Cc1ccc(C(=O)NC2CC(C)(C)NC(C)(C)C2)c(C)c1` was tested, and the inhibition was -8.23% (inactive).
For `O=C(COCc1cc(-c2ccc3c(c2)OCO3)on1)N1CCN(c2cccc(Cl)c2)CC1`, the inhibition was 7.08% (inactive).
In the case of `COc1ccc(C(C#N)N2N=C(C)CC2(C)C)cc1` (stereo unspecified), the inhibition was 4.09% (inactive).
With `COc1ccccc1CNS(=O)(=O)c1cc2c3c(c1)CCC(=O)N3CCC2` the inhibition was 31.9% (active).
With `Cc1cn(C)c(=O)n(C)c1=O` the inhibition was -10.2% (inactive).
With `C=CCC[C@H](CCCCC)OC(=O)/C=C/[C@H](O)[C@@H](O)C[C@@H](O)CC=C` the inhibition was 18.2% (inactive).
In the case of `COc1ccc2c(c1)[C@H]1[C@H](CO2)[C@H](c2ccccc2)[C@]2(C)C(=O)Nc3cc(F)c(F)cc3C(=O)N12`, the inhibition was 0.66% (inactive).
With `CCN(CC)CCn1c(=S)[nH]c2ncccc2c1=O` the inhibition was 3.47% (inactive).
`Cn1c(=NC(=O)c2ccco2)sc2cccc(F)c21` was tested, and the inhibition was 5.27% (inactive).
For `CCCSc1nc(NCc2ccco2)c2c3c(sc2n1)COC(C)(CC)C3` (stereo unspecified), the inhibition was 30.9% (active).
`CCCCN=C1C([N+](=O)[O-])=CC=C2C1=NC1(CCCCC1)N2O` was tested, and the inhibition was 9.17% (inactive).
`Oc1c(C=Nc2cccc3nsnc23)ccc2ccccc12` was tested, and the inhibition was 86% (active).
For `CCNC(=S)N1CCN(c2ncccn2)CC1`, the inhibition was 43.8% (active).
With `COc1cccc(NC(=O)C2C(c3ccccc3)C2(Cl)Cl)c1` (stereo unspecified) the inhibition was -4.86% (inactive).
With `COc1cccc(CNC(=O)COC(=O)CN2C(=O)NC3(CCCCC3C)C2=O)c1` (stereo unspecified) the inhibition was -7.15% (inactive).
With `Cc1ncc([N+](=O)[O-])n1CCOC(=O)c1ccc(Br)cc1` the inhibition was -0.48% (inactive).
`CC1CCCN(S(=O)(=O)c2ccc(N(C(=O)c3cnccn3)C(C(=O)NC3CCCCC3)c3cccs3)cc2)C1` (stereo unspecified) was tested, and the inhibition was 3.18% (inactive).
With `CCc1nc2ccc(C(=O)Nc3ccc(OC)c(OC)c3)cn2c1N(C)C(=O)c1cccc(OC)c1` the inhibition was 7.94% (inactive).
With `CCCn1c(N)c(C(=O)CSc2nnc(Cc3cccs3)n2C2CC2)c(=O)[nH]c1=O` the inhibition was -3.09% (inactive).
`COc1cc2c(cc1OC)C(c1cccc([N+](=O)[O-])c1)=NCC2` was tested, and the inhibition was 10.7% (inactive).
With `COc1ccc(CCN2C(=O)N(c3ccc(OC)cc3)C(=O)C2CC(=O)Nc2ccc(OC)cc2)cc1` (stereo unspecified) the inhibition was 4.43% (inactive).
`Cc1cc(OC(C)C(=O)Nc2ccc(S(=O)(=O)Nc3onc(C)c3C)cc2)cc(C)c1Cl` (stereo unspecified) was tested, and the inhibition was 35.2% (active).
`Cc1noc(C)c1S(=O)(=O)N(C)C[C@H]1OCCCC[C@@H](C)Oc2ccc(NC(=O)CCCN(C)C)cc2C(=O)N([C@H](C)CO)C[C@@H]1C` was tested, and the inhibition was -8.1% (inactive).
In the case of `Oc1ccc(CNc2ccccc2O)cc1`, the inhibition was 37% (active).
In the case of `O=C(Cc1ccc(NC(=O)C2CCCN(C(=O)CCc3ccccc3)C2)cc1)Nc1ccc(C(=O)N2CCOCC2)cc1` (stereo unspecified), the inhibition was 23.1% (inactive).
`CCOc1cc(NC(=O)c2ccccc2C(=O)O)c(OCC)cc1NC(=O)c1ccccc1F` was tested, and the inhibition was 35.5% (active).
In the case of `CCc1ccc(OCC(=O)NCC(c2ccc(Cl)cc2)N2CCCCC2)cc1` (stereo unspecified), the inhibition was 31% (active).
In the case of `COc1ccc(CNS(=O)(=O)c2cc3c4c(c2)CCN4C(=O)CC3)cc1`, the inhibition was 9.3% (inactive).
For `Cc1ccnc(NS(=O)(=O)c2ccc(NC(=O)c3oc4ccccc4c3C)cc2)n1`, the inhibition was 29.9% (active).
With `O=C(COc1ccc(Cl)cc1)N1CCN(c2cccc(C(F)(F)F)c2)CC1` the inhibition was 32.4% (active).
For `Cc1nc2ccccc2c(=O)n1-c1ccc(F)c(NC(=O)c2cccs2)c1`, the inhibition was -0.94% (inactive).
With `CCOc1ccc(CNC(=O)C2CC(=O)N(C3CCCC3)C2)cc1OC` (stereo unspecified) the inhibition was 4.25% (inactive).
For `CC(=O)N1Cc2cc(C(=O)NCc3cccc(F)c3)nc(-c3cccc(C4=CCCCC4)c3)c2[C@H]1CCO`, the inhibition was 9.9% (inactive).
`CN(CC(=O)Nc1ccccc1F)CC(=O)Nc1ccccc1Br` was tested, and the inhibition was -17.7% (inactive).
In the case of `COC(=O)C1=C(c2cc3ccccc3s2)C[C@@H]2CC[C@H]1N2C(=O)NCCO`, the inhibition was -0.84% (inactive).
In the case of `COc1ccc(/C=N/NC(=O)Cn2cc(C(F)(F)F)ccc2=O)cc1`, the inhibition was 4.22% (inactive).
With `CCOC(=O)N/N=C1\CC(C)S(=O)(=O)c2ccc(Cl)cc21` (stereo unspecified) the inhibition was -1.67% (inactive).
`O=C(COc1coc(CN2CCN(c3ccccc3)CC2)cc1=O)N1CCc2ccccc21` was tested, and the inhibition was -8.86% (inactive).
For `Cc1ccc(NC(=O)c2nc[nH]c2C(=O)N[C@@H](CCCCNC(=O)OC(C)(C)C)C(=O)OC(C)(C)C)cc1`, the inhibition was 27.1% (inactive).
In the case of `CC(=O)Nc1ccc(SCC(=O)Nc2ccccc2Oc2ccccc2)cc1`, the inhibition was -1.09% (inactive).
`CC(Oc1cccc(Cl)c1)C(=O)Nc1ccc(S(=O)(=O)Nc2ncccn2)cc1` (stereo unspecified) was tested, and the inhibition was -1.27% (inactive).
For `COc1ccc(F)cc1C(=O)C1CCCN(C(=O)CCc2ccccn2)C1` (stereo unspecified), the inhibition was 32.7% (active).
`CC(=O)c1c(N)n(C)c(=O)n(C)c1=O` was tested, and the inhibition was 5.25% (inactive).
With `COC(=O)c1cc(C(=O)OCC(=O)Nc2cc(C)on2)cc([N+](=O)[O-])c1` the inhibition was 4.92% (inactive).
With `CN1CCCc2cc(C#N)c(=O)[nH]c21` the inhibition was -314% (inactive).
With `CCCCC(=O)N(C)c1c(CC)nc2c(OCc3ccc(Cl)cc3Cl)cccn12` the inhibition was 28.5% (inactive).
`CCOCCc1c(O)[nH]c(=S)[nH]c1=O` was tested, and the inhibition was 5.12% (inactive).
`CCOC(=O)C1C(c2ccc(O)cc2)NC(=O)NC1(O)C(F)(F)F` (stereo unspecified) was tested, and the inhibition was -18.4% (inactive).
In the case of `O=C(Nc1ccc(S(=O)(=O)NCC2CCCO2)cc1)c1ccc(F)cc1` (stereo unspecified), the inhibition was 14% (inactive).
For `O=C(NC1CC1)C1=C[C@H](c2coc3ccccc3c2=O)C[C@H](OCCCCO)O1`, the inhibition was -2.05% (inactive).
`CCOC(=O)c1cc2c(=O)[nH]c(C(Cl)(Cl)Cl)nc2o1` was tested, and the inhibition was -3.85% (inactive).
In the case of `Cc1ccc(S(=O)(=O)N2CCN(C(=O)c3cccs3)CC2)cc1`, the inhibition was -14.5% (inactive).
For `O=C(O)c1ccc(NS(=O)(=O)c2ccc3c(c2)C(=O)c2cc(S(=O)(=O)Nc4ccc(C(=O)O)cc4)ccc2-3)cc1`, the inhibition was 14.6% (inactive).
In the case of `CCOc1cc(S(=O)(=O)NC2CC(C)(C)NC(C)(C)C2)ccc1F`, the inhibition was 13.1% (inactive).
For `COc1ccc(C(=O)N2CCN(c3ccc(C(C)=O)cc3F)CC2)cc1S(=O)(=O)NC1CC1`, the inhibition was 12.2% (inactive).
`COc1ccc2c(c1)CCc1cn3ncc(C#N)c3nc1-2` was tested, and the inhibition was -345% (inactive).
In the case of `CC(C)CCNC(=O)Cn1c(=O)oc2cc(S(=O)(=O)N3CC(C)CC(C)C3)ccc21` (stereo unspecified), the inhibition was 7.1% (inactive).
With `CCNC(=O)N1CCCC(C(=O)c2ccc(-c3ccccc3)cc2)C1` (stereo unspecified) the inhibition was -6.51% (inactive).
